We go through 10 compounds from PubChem BioAssay (Tox21).

Activity calls are given as the source filed them. Unless noted, the call rests on the fitted dose curve; in most records, active means well fitted curve in the direction sought with a large enough effect in the repeat runs; inconclusive means weak or mixed curves; inactive means no such curve, though single readings can be large; an effect the other way counts as inactive or inconclusive.

Experiment [1] can be described thus: qHTS assay for identifying genotoxic compounds that show differential cytotoxicity against isogenic chicken DT40 cell lines with known DNA damage response pathways - wild type cell line (AID 743012). Further: nearly all actives have a fitted effect of over 60% in size. Further: potency means the concentration at half of the fitted maximal effect. An outline of the steps: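 Luminescent ATP viability signal (CellTiter-Glo, 30 min RT) recorded after wild type DT40 cells were incubated with compounds for 40 h at 37 C/5% CO2.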
(qHTS replaces the single test concentration by a dilution series.)

Experiment [2] can be described thus: qHTS assay for identifying genotoxic compounds that show differential cytotoxicity against isogenic chicken DT40 cell lines with known DNA damage response pathways - Rev3 mutant cell line (AID 743014). Further: nearly all actives have a fitted effect of over 55% in size. Further: potency means the concentration at half of the fitted maximal effect.
A short description of experiment [3]: qHTS assay for identifying genotoxic compounds that show differential cytotoxicity against isogenic chicken DT40 cell lines with known DNA damage response pathways - Rad54/Ku70 mutant cell line (AID 743015). Further: nearly all actives have a fitted effect of over 60% in size. Further: potency means the concentration at half of the fitted maximal effect.
Experiment [4] is described as follows: qHTS assay to identify small molecule antagonists of the androgen receptor (AR) signaling pathway - cell viability counter screen (AID 743033; further: nearly all actives have a fitted effect of over 45% in size; further: potency means the concentration at half of the fitted maximal effect).
Experiment [5] can be described thus: qHTS assay to identify small molecule antagonists of the androgen receptor (AR) signaling pathway using the MDA cell line - cell viability counter screen (AID 743041; further: nearly all actives have a fitted effect of over 45% in size; further: potency means the concentration at half of the fitted maximal effect). In short, it runs like this: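 Using the breast carcinoma line MDA-kb2 AR-luc, test chemicals were co-incubated with R1881 for 16 h; CellTiter-Fluor reagent, added at 15.5 h, provided a fluorescence measure of live cells.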

Experiment [6] in a line: qHTS assay to identify small molecule antagonists of the thyroid receptor (TR) signaling pathway - cell viability counter screen (AID 743064). Further: nearly all actives have a fitted effect of over 50% in size. Further: potency means the concentration at half of the fitted maximal effect. An outline of the steps: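 GH3.TRE-Luc cells, 4 h pre-plating; cpd + T3 1 nM final; 37 °C 23.5 h; CellTiter-Fluor 30 min; fluorescence read.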
A short description of experiment [7]: qHTS assay to identify small molecule antagonists of the thyroid receptor (TR) signaling pathway (AID 743065). Further: nearly all actives have a fitted effect of over 55% in size. Further: potency means the concentration at half of the fitted maximal effect. In short, it runs like this:
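Antagonism measured as loss of luciferase signal in GH3 cells stably carrying a TRE-luciferase reporter, co-treated with compound and T3 (1 nM final) for 23.5 h at 37 C. Viability was read in the same well by CellTiter-Fluor.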

Experiment [8] has as its target Estrogen receptor (Homo sapiens) (UniProt P03372). The experiment can be described thus: qHTS assay to identify small molecule antagonists of the estrogen receptor alpha (ER-alpha) signaling pathway (AID 743069; active means well fitted curve in the direction sought with a large enough effect in the signal ratio in the repeat runs, not every such curve was filed as active; inconclusive means weak or mixed curves, or effect the other way; inactive means no such curve, though single readings can be large or run the other way; the % refers to the signal ratio; further: potency means the concentration at half of the fitted maximal effect). An outline of the steps: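 Fluorescence intensity from a beta-lactamase FRET substrate served as the read-out. Cells: HEK293 with stably integrated ER-alpha-UAS-bla reporter. Agonist 17beta-estradiol was co-added with compounds; incubation 18 hr at 37C, substrate 2 hr at room temperature.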

Experiment [9] in a line: qHTS assay to identify small molecule antagonists of the estrogen receptor alpha (ER-alpha) signaling pathway - cell viability counter screen (AID 743074; calls by dose curve; further: nearly all actives have a fitted effect of over 45% in size).
The nature of experiment [10]: qHTS assay to identify small molecule antagonists of the estrogen receptor alpha (ER-alpha) signaling pathway using the BG1 cell line - cell viability counter screen (AID 743081).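 Further: compound given together with 17beta-estradiol as the ER stimulus; nearly all actives have a fitted effect of over 45% in size.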 Further: potency means the concentration at half of the fitted maximal effect.
A further experiment concerns the target Aromatase (Homo sapiens) (UniProt P11511). Nature of the experiment: qHTS assay to identify aromatase inhibitors (AID 743083). Further: nearly all actives have a fitted effect of over 55% in size. Further: potency means the concentration at half of the fitted maximal effect.
Experiment [11] addresses Androgen receptor (Homo sapiens) (UniProt P10275). The experiment can be described thus: qHTS assay to identify small molecule antagonists of the androgen receptor (AR) signaling pathway using the MDA cell line (AID 743042; further: nearly all actives have a fitted effect of over 55% in size; further: potency means the concentration at half of the fitted maximal effect). An outline of the steps:
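Antagonist mode: compounds plus R1881 agonist added to MDA-kb2 AR-luc cells, incubated 16 h at 37C. Luciferase reporter luminescence quantified, with multiplexed CellTiter-Fluor readout for cell viability.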

The subject of experiment [12] is thyroid hormone receptor (rat, GH3 cells). Nature of the experiment: qHTS assay to identify small molecule agonists of the thyroid receptor (TR) signaling pathway (AID 743066; calls by dose curve).
The target of experiment [13] is Estrogen receptor (Homo sapiens) (UniProt P03372). Nature of the experiment: qHTS assay to identify small molecule agonists of the estrogen receptor alpha (ER-alpha) signaling pathway (AID 743075; calls by dose curve).
Sequence of Estrogen receptor (Homo sapiens) (P03372 whole entry, looked up): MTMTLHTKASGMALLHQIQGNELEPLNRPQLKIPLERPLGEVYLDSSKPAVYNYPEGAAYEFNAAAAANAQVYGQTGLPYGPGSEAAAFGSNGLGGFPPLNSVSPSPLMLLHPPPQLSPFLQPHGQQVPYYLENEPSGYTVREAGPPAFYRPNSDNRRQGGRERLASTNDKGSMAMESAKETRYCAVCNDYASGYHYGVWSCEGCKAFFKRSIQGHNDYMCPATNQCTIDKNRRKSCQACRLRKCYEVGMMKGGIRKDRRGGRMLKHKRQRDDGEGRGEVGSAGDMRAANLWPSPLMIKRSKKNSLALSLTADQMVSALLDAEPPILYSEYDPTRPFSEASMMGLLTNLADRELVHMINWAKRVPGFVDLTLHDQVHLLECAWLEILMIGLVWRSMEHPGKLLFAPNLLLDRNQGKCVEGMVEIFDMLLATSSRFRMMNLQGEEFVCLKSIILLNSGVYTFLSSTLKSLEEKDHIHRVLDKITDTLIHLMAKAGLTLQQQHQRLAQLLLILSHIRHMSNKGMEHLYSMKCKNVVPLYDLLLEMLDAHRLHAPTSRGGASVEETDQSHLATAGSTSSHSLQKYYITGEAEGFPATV
Experiment [14] can be described thus: qHTS assay to identify small molecule antagonists of the glucocorticoid receptor (GR) signaling pathway - cell viability counter screen (AID 720693). Further: nearly all actives have a fitted effect of over 55% in size.
In experiment [15] the target is Estrogen receptor (Homo sapiens) (UniProt P03372). The experiment can be described thus: qHTS assay to identify small molecule agonists of the estrogen receptor alpha (ER-alpha) signaling pathway using the BG1 cell line (AID 743079). Further: nearly all actives have a fitted effect of over 20% in size. Further: potency means the concentration at half of the fitted maximal effect. To be noted: BG1Luc4E2 cells, ERE-luciferase agonist, 22 h; activation: at 70.3 µM (top of the series).
A short description of experiment [16]: qHTS assay to identify small molecule antagonists of the estrogen receptor alpha (ER-alpha) signaling pathway using the BG1 cell line (AID 743080; calls by dose curve; further: nearly all actives have a fitted effect of over 25% in size). An outline of the steps: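 Antagonist mode: compounds in DMSO were pinned onto BG1-Luc-4E2 cells alongside 17beta-estradiol agonist, incubated 21.5 h, and ERE-driven luciferase measured with ONE-Glo. Cytotoxicity was multiplexed using CellTiter-Fluor fluorescence.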

Experiment [17] has as its target Androgen receptor (Homo sapiens) (UniProt P10275). Nature of the experiment: qHTS assay to identify small molecule antagonists of the androgen receptor (AR) signaling pathway (AID 743035; active means well fitted inhibition curve with a large enough effect in the signal ratio in the repeat runs, not every such curve was filed as active; inconclusive means weak or mixed curves, or effect the other way; inactive means no such curve, though single readings can be large or run the other way; the % refers to the signal ratio). In short, it runs like this: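 Quantitative HTS of the Tox21 10K library used HEK293 AR-UAS-bla cells stimulated with R1881 alongside compound for 16 h at 37C, followed by beta-lactamase FRET detection (LiveBLAzer B/G, 2 h, RT).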

Sequence of Aromatase (Homo sapiens) (P11511 whole entry, looked up): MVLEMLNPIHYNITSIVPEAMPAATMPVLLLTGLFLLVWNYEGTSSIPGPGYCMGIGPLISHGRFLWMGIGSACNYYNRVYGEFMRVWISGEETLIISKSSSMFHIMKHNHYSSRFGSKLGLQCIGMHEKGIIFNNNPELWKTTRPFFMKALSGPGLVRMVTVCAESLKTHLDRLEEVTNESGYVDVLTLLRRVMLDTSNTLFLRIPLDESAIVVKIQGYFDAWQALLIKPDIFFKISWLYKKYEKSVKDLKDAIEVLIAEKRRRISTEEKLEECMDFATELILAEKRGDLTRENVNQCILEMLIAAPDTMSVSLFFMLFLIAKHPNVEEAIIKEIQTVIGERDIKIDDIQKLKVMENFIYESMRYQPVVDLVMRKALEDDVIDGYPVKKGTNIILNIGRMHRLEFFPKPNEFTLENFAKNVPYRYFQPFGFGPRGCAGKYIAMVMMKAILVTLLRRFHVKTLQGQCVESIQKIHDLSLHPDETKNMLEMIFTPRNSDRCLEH
Sequence of Androgen receptor (Homo sapiens) (P10275 whole entry, looked up): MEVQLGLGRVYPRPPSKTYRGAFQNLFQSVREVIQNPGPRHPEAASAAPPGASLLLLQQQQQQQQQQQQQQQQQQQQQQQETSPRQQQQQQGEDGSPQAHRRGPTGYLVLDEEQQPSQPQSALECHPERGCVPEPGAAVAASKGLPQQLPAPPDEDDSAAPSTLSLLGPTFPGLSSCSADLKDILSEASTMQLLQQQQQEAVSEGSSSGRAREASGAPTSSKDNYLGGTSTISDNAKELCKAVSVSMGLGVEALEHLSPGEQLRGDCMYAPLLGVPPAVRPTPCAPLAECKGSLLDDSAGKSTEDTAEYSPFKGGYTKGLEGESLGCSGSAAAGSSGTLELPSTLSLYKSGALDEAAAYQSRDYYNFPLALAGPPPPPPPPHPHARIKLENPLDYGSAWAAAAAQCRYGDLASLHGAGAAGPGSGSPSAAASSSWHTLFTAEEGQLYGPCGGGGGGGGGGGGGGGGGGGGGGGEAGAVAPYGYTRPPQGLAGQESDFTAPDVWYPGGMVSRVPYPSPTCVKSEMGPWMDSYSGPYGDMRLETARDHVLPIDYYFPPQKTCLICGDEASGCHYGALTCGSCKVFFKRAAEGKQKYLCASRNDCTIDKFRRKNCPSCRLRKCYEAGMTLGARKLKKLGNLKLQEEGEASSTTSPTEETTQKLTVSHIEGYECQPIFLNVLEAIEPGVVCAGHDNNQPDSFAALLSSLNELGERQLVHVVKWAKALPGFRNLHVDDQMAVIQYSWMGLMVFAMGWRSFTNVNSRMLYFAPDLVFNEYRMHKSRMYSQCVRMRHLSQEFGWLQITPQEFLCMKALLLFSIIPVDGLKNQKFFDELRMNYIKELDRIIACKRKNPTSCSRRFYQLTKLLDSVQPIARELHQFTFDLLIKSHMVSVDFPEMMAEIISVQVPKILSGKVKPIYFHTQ

As for `Cc1nccn1-c1ccc(Sc2cccc(C3(C(N)=O)CCOCC3)c2)cc1`, the Potency is 0.77 µM (active) in [1]; 1.54 µM (active) in experiment [2]; 1.37 µM (active) in experiment [3]; 4.9 µM (active) in experiment [4]; 15.4 µM (active) in [5]; 27.3 µM (active) in experiment [6]. Moreover, the Potency in experiment [7] is 4.86 µM (active); in experiment [8] it was 0.275 µM [inconclusive] (active); with Aromatase (Homo sapiens) it was 54.5 µM (active). Moreover, the Potency result in experiment [9] and in experiment [10] was “inactive” throughout.

Regarding `Cc1ccc(Nc2nccc(N(C)c3ccc4c(C)n(C)nc4c3)n2)cc1S(N)(=O)=O`, the Potency in experiment [1] was 9.44 µM (active); in [2], 11.9 µM (active); in [3] it was 10.6 µM (active); in experiment [11], 11.9 µM (active); in experiment [7] it was 6.68 µM (active). The Potency result in experiment [4], in [6] and in experiment [13] was “inactive” each time. The call in [12] was inactive.

As for `CC(CCO)CCc1ccccc1` (stereo unspecified), the Potency entry in experiment [14], in experiment [3], in [4], in [6], in experiment [8] and in experiment [9] was “inactive” throughout. For the same compound, the Potency result (in experiment [13]; in experiment [15]; in experiment [10]; with Aromatase (Homo sapiens)) was “inactive” in each case. The compound was called inactive in experiment [12].

Consider `Cc1nc2ccccc2s1`, for which the Potency entry in experiment [1], in experiment [2], in experiment [3], in [4], in [6] and in [7] was “inactive” in each case. Moreover, the Potency entry (in [8]; in experiment [9]; in experiment [13]; in [15]; in experiment [10]; with Aromatase (Homo sapiens)) was “inactive” each time. The compound was called inactive in experiment [12].

In the case of `CCCOCCOCCO`, the Potency result in [1], in experiment [2], in [3], in [4], in experiment [5] and in [6] was “inactive” throughout. Moreover, the Potency entry in experiment [8], in experiment [9], in [13], in [15], in experiment [16] and in [10] was “inactive” in each case. For the same compound, the Potency entry with Aromatase (Homo sapiens) was “inactive”. In experiment [12], the call was inactive.

In the case of `CCCCCCCCCCCCCCC[C@H](O)[C@@H](N)CO`, the Potency result in [1], in experiment [2], in [3], in experiment [4], in experiment [17] and in experiment [5] was “inactive” throughout. The Potency result in [11], in experiment [8], in [9], in [13], in experiment [15] and in experiment [16] was “inactive” each time. Besides, the Potency entry (in [10]; in the experiment with Aromatase (Homo sapiens)) was “inactive” each time. Further, the outcome in experiment [12] was inactive.

On to `CC1(C)O[C@@H]2C[C@H]3[C@@H]4CCC5=CC(=O)C=C[C@]5(C)[C@H]4[C@@H](O)C[C@]3(C)[C@]2(C(=O)CO)O1`, for which the Potency entry in experiment [14], in experiment [3], in experiment [4], in [5], in experiment [6] and in [8] was “inactive” in each case. For the same compound, the Potency result (in [9]; in [13]; in experiment [10]; in the experiment with Aromatase (Homo sapiens)) was “inactive” each time. Further, the outcome in [12] was inactive. In addition, in [15], the Potency was 0.596 µM (active).

In the case of `CC(C)CCCCCOC(=O)CCCCC(=O)OCCCCCC(C)C`, the Potency in experiment [1], in experiment [2] and in [3] was 61.1 µM (active) each time. The Potency entry (in [4]; in experiment [6]; in experiment [7]; in experiment [9]; in experiment [10]; with Aromatase (Homo sapiens)) was “inactive” in each case. Further, the result in experiment [12] was inactive.

Turning to `CCCCC/C(=C\c1ccccc1)CO`, the Potency entry in experiment [14], in experiment [5], in experiment [9] and in experiment [10] was “inactive” throughout. Further, the values for the Potency (in experiment [6]; with Aromatase (Homo sapiens)) were 48 µM (active) and 30.3 µM (active), respectively. The outcome in [12] was inactive.

Turning to `Cc1cc(S(=O)(=O)O)ccc1N=Nc1c(O)ccc2ccccc12`, the Potency in experiment [2] is 61.1 µM (active); in experiment [5], 30.6 µM (active); in [6], 17.2 µM (active); in experiment [10] it was 30.6 µM (active). For the same compound, the Potency result (in experiment [3]; in [4]; in experiment [9]; in the experiment with Aromatase (Homo sapiens)) was “inactive” in each case. In experiment [12], the outcome was inactive.
